Measured values from PubChem BioAssay.
Activity calls are given as the source filed them. Unless noted, the rule behind the calls is not given here.

Tests used:
[1] = resazurin metabolic signal in HepG2 cells – cell-based, resazurin fluorescence, 24 h, PK04 Diversity Set, profiling panel (AID 1172); settings: HepG2 viability, higher = more signal
[2] = budding yeast growth changes without added modifier – OD600, strain BY4716, 24 h, basal condition, primary screen (AID 1173); settings: S. cerevisiae BY4716 growth, OD600, 24 h; higher = more signal, called active from +8 up or from −8 down
[3] = viability profiling in MM1S myeloma cells – cell-based, resazurin fluorescence, basal, 24 h, PK04 Diversity Set, profiling panel (AID 1174); settings: higher = more signal, called active from +8 up or from −8 down;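 note: MM1S multiple myeloma cell line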
[4] = biological target: Dihydroorotate dehydrogenase (quinone), mitochondrial (Plasmodium falciparum (isolate 3D7)) (UniProt Q08210); experiment: inhibition of P. falciparum DHODH – biochemical, C-terminal His tag, absorbance 600 nm, primary screen (AID 1175); settings: PfDHODH enzyme, DCIP absorbance 600 nm; higher = more signal, called active from +8 up or from −8 down;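 note: recombinant parasite enzyme with a five histidine tag at its C terminus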
Chain of Dihydroorotate dehydrogenase (quinone), mitochondrial (Plasmodium falciparum (isolate 3D7)) (Q08210 whole entry, looked up): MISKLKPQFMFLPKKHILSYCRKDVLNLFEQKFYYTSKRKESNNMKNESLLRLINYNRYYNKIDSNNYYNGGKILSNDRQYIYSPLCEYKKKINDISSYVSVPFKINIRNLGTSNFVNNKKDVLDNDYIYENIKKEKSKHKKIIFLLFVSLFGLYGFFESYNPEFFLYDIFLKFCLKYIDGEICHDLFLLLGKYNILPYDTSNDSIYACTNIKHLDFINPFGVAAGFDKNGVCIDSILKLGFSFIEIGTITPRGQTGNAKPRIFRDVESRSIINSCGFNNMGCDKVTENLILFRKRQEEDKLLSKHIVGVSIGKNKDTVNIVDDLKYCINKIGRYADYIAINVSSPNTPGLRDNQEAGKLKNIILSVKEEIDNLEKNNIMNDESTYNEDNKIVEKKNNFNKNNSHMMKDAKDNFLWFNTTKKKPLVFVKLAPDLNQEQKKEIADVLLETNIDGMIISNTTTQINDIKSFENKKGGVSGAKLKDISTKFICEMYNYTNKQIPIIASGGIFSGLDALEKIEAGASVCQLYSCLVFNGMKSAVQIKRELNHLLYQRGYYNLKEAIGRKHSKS

[5] = inhibition of PAO1 biofilm formation – strain PAO1, LB-PBS medium, absorbance 600 nm, primary screen (AID 1176); settings: P. aeruginosa PAO1 growth/biofilm, A600, 12 h; higher = more signal
[6] = growth modulation of vineyard yeast isolate – strain RM11-1a, OD600, basal, 24 h, primary screen (AID 1177);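 note: cultures grown under basal conditions with no added stressor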; settings: S. cerevisiae RM11-1a growth, OD600, 24 h; higher = more signal, called active from +8 up or from −8 down
[7] = growth of efflux-deficient E. coli DRC39 – strain DRC39, OD650, 24 h, E. coli filamentation inducers, primary screen (AID 1178);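 note: growth measured as culture turbidity by optical density at 650 nm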; settings: E. coli DRC39 acrAB, higher = more signal, called active from +8 up or from −8 down
[8] = growth of efflux-deficient E. coli DRC39 – strain DRC39, OD650, 48 h, E. coli filamentation inducers, primary screen (AID 1179);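 note: screen aims at cell division blockers that make cells filament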; settings: E. coli DRC39 delta-acrAB growth, higher = more signal, called active from +8 up or from −8 down
[9] = viability profiling in RPMI8226 myeloma cells – cell-based, resazurin fluorescence, basal, 24 h, PK04 Diversity Set, profiling panel (AID 1180); settings: higher = more signal;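 note: RPMI8826 multiple myeloma cell line at 5000 cells per well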
[10] = biological target: E3 ubiquitin-protein ligase XIAP (Homo sapiens) (UniProt P98170); experiment: small molecules binding XIAP protein – biophysical, small-molecule microarray, fluorescence 635 nm, primary screen (AID 1181); settings: higher = more signal;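 note: score merges 667 nm emission and signal to noise over triplicate slides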
Chain of E3 ubiquitin-protein ligase XIAP (Homo sapiens) (P98170 whole entry, looked up, the tested form may be a part): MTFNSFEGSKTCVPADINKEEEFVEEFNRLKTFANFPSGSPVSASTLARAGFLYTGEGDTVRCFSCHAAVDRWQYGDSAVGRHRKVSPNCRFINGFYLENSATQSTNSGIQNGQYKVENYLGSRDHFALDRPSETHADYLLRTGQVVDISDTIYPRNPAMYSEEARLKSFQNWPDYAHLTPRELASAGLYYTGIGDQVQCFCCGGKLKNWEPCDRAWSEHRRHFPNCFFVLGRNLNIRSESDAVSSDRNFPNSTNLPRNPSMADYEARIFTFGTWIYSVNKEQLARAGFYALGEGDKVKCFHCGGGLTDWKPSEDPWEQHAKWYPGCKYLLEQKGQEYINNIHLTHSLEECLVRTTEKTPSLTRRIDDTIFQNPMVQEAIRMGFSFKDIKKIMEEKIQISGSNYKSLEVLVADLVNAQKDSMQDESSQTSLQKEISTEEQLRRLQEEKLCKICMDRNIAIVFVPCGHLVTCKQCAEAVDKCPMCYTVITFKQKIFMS

[11] = tested on: XIP peptide (Xip251-270) binding; experiment: XIP fragment 251-270 binding compounds – biochemical, small-molecule microarray, fluorescence 635/667 nm, 0.1 µg/mL protein, primary screen (AID 1182); settings: fluorescent protein binding, 635 nm, higher = more signal, called active from +8 up or from −8 down
XIP peptide (Xip251-270) = experiment: compounds binding XIP fragment 251-270 – biochemical, small-molecule microarray, fluorescence 635/667 nm, 0.5 µg/mL protein, primary screen (AID 1183); settings: fluorescence 635 nm, higher = more signal
[12] = blood-stage malaria parasite viability loss – strain 3D7, DAPI fluorescence, 100 nL, primary screen (AID 1184);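 note: parasites grown inside human red blood cells in medium with human serum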; settings: P. falciparum 3D7 growth, 3 d, higher = more signal
[13] = biological target: Homeobox protein Hox-A13 (Mus musculus) (UniProt Q62424); experiment: disruptors of Hoxa13 oligonucleotide interaction – biochemical, fluorescence polarization, labeled oligonucleotide, primary screen (AID 1185); settings: Hoxa13:DNA binding, 15 min, higher = more signal, called active from +8 up or from −8 down
Chain of Homeobox protein Hox-A13 (Mus musculus) (Q62424 whole entry, looked up): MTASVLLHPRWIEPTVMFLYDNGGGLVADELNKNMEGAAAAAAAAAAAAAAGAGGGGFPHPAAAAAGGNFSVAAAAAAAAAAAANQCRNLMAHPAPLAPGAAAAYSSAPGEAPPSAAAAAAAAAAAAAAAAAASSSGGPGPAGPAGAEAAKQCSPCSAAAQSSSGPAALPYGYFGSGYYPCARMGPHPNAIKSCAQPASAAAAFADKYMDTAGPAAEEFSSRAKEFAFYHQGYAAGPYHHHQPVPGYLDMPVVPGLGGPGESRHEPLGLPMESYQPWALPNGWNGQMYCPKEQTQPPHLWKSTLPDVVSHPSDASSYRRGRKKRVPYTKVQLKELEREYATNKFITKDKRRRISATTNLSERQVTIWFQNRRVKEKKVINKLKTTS

[14] = blockers of DNA damage checkpoint Chk1 activation – imaging, HeLa, hydroxyurea, phospho-Chk1 antibody, percent positive cells, primary screen (AID 1186); settings: hydroxyurea-induced phospho-Chk1 immunofluorescence imaging, higher = more signal
[15] = blockers of DNA damage checkpoint Chk1 activation – imaging, HeLa, hydroxyurea, phospho-Chk1 nuclear intensity, primary screen (AID 1187); settings: hydroxyurea-induced phospho-Chk1 immunofluorescence imaging, higher = more signal

For `Cc1ccc(S[C@]2(C(=O)NC(C)C)CC(=O)N(Cc3ccccc3C(F)(F)F)[C@@H]2c2ccc(CO)cc2I)cc1`, the z-score [1] was 0.105, the z-score [2] was -5.85 (inactive) and the z-score [3] was -1.86 (inactive). For the same molecule, the composite z-score [4] was -1.47 (inactive), the z-score [5] was 0.27 (inactive) and the z-score [6] was -2.43 (inactive). The z-score [7] was 0.221 (inactive), the z-score [8] was 0.201 (inactive) and the z-score [9] was -2.09. For the same molecule, the composite z-score [10] was -0.126, the composite z-score [11] was 0.136 (inactive) and the composite z-score (XIP peptide (Xip251-270)) was 0.582. The z-score [12] was -1.14, the z-score [13] was -1.9 (inactive) and the z-score [14] was 0.0101 (inactive). For the same molecule, the z-score [15] was 0.293 (inactive).
For `COC(=O)C[C@H]1O[C@]2(C(=O)N(C)c3ccccc32)[C@@H](C)[C@@H]1[Si](C)(C)c1ccc(C)cc1`, the z-score [1] was -0.501, the z-score [2] was -2.64 (inactive) and the z-score [3] was 1.47 (inactive). For the same molecule, the composite z-score [4] was 0.0559 (inactive), the z-score [5] was -0.884 (inactive) and the z-score [6] was 0.155 (inactive). The z-score [7] was 1.37 (inactive), the z-score [8] was -0.466 (inactive) and the z-score [9] was 0.789. The composite z-score [10] was -0.0172, the composite z-score [11] was 0.611 (inactive) and the composite z-score (XIP peptide (Xip251-270)) was 0.336. For the same molecule, the z-score [12] was -2.09, the z-score [13] was -5.95 (inactive) and the z-score [14] was 0.0207 (inactive). For the same molecule, the z-score [15] was 0.0333 (inactive).
In the case of `O=C1O[C@@H](c2ccccc2)[C@@H](c2ccccc2)N2[C@@H](c3ccc(O)cc3)[C@]3(C(=O)Nc4ccccc43)[C@@H](C(=O)Nc3nc4ccccc4s3)[C@H]12`, the z-score [1] is reported as -1.66, the z-score [2] is reported as -0.505 (inactive) and the z-score [3] is reported as -3.11 (inactive). The composite z-score [4] was 0.162 (inactive), the z-score [5] was 2.43 (inactive) and the z-score [6] was 0.72 (inactive). The z-score [7] was -0.0021 (inactive), the z-score [8] was 0.251 (inactive) and the z-score [9] was -4.69. The composite z-score [10] was -0.0045, the composite z-score [11] was 1.03 (inactive) and the composite z-score (XIP peptide (Xip251-270)) was 0.638. For the same molecule, the z-score [12] was -0.247, the z-score [13] was 2.05 (inactive) and the z-score [14] was -0.193 (inactive). The z-score [15] was -0.259 (inactive).
In the case of `COc1c(C)cc(-c2cc3c(c(Cc4ccccc4)n2)[Si](C(C)C)(C(C)C)OC3)cc1C`, the z-score [1] is reported as -0.683, the z-score [2] is reported as 1.06 (inactive) and the z-score [3] is reported as -0.533 (inactive). The composite z-score [4] was -0.0592 (inactive), the z-score [5] was 0.055 (inactive) and the z-score [6] was 0.576 (inactive). The z-score [7] was -0.363 (inactive), the z-score [8] was -0.779 (inactive) and the z-score [9] was -0.661. The composite z-score [10] was -0.138, the composite z-score [11] was -0.337 (inactive) and the composite z-score (XIP peptide (Xip251-270)) was -0.0392. For the same molecule, the z-score [12] was -2.74, the z-score [13] was 0.472 (inactive) and the z-score [14] was -0.142 (inactive). The z-score [15] was 0.135 (inactive).
For `[N-]=[N+]=NCc1ccccc1C[C@@]1(C(N)=O)N=C(c2ccc(OCCCO)cc2)O[C@@H]1c1ccccc1CN=[N+]=[N-]`, the z-score [1] was 0.717, the z-score [2] was -1.43 (inactive) and the z-score [3] was -0.833 (inactive). The composite z-score [4] was -11.6 (active), the z-score [5] was 0.261 (inactive) and the z-score [6] was 0.835 (inactive). The z-score [7] was 0.178 (inactive), the z-score [8] was 0.041 (inactive) and the z-score [9] was 0.0178. The composite z-score [10] was 0.0049, the composite z-score [11] was 0.145 (inactive) and the composite z-score (XIP peptide (Xip251-270)) was 0.0228. The z-score [12] was -1.91, the z-score [13] was -1.91 (inactive) and the z-score [14] was -0.228 (inactive). For the same molecule, the z-score [15] was -0.347 (inactive).
In the case of `COCCCNC(=O)[C@@H]1c2ccccc2C(=O)N(Cc2ccccc2C(F)(F)F)[C@H]1c1ccc(CO)cc1`, the z-score [1] is reported as 0.816, the z-score [2] is reported as -0.756 (inactive) and the z-score [3] is reported as 1.51 (inactive). For the same molecule, the composite z-score [4] was -0.955 (inactive), the z-score [5] was -0.727 (inactive) and the z-score [6] was 0.186 (inactive). The z-score [7] was 0.414 (inactive), the z-score [8] was 0.0948 (inactive) and the z-score [9] was 1.48. For the same molecule, the composite z-score [10] was -0.138, the composite z-score [11] was 0.348 (inactive) and the composite z-score (XIP peptide (Xip251-270)) was -0.149. The z-score [12] was 0.226, the z-score [13] was -1.82 (inactive) and the z-score [14] was -0.477 (inactive). For the same molecule, the z-score [15] was -0.593 (inactive).
For `C=C(/C=C/CNS(=O)(=O)c1ccc(C)cc1)[C@H](O)[C@H]1CCCN1S(=O)(=O)c1ccccc1[N+](=O)[O-]`, the z-score [1] was -0.0339, the z-score [2] was 0.587 (inactive) and the z-score [3] was 0.113 (inactive). For the same molecule, the composite z-score [4] was 0.858 (inactive), the z-score [5] was -0.447 (inactive) and the z-score [6] was 1.41 (inactive). For the same molecule, the z-score [7] was 1.45 (inactive), the z-score [8] was 0.579 (inactive) and the z-score [9] was 0.0925. The composite z-score [10] was -0.0582, the composite z-score [11] was -0.121 (inactive) and the composite z-score (XIP peptide (Xip251-270)) was 0.729. For the same molecule, the z-score [12] was -2.04, the z-score [13] was -5.58 (inactive) and the z-score [14] was -0.0778 (inactive). For the same molecule, the z-score [15] was 0.181 (inactive).
For `O=C1NCC(=O)N2[C@@H]1C[C@@H](C(=O)O)[C@H]2c1ccc(O)cc1`, the z-score [1] was 0.153, the z-score [2] was -0.231 (inactive) and the z-score [3] was 0.393 (inactive). The composite z-score [4] was -0.273 (inactive), the z-score [5] was 0.463 (inactive) and the z-score [6] was 0.414 (inactive). The z-score [7] was -0.42 (inactive), the z-score [8] was -0.0242 (inactive) and the z-score [9] was 0.205. The composite z-score [10] was 0.0374, the composite z-score [11] was 1.26 (inactive) and the composite z-score (XIP peptide (Xip251-270)) was 0.665. For the same molecule, the z-score [12] was 0.489, the z-score [13] was -1.91 (inactive) and the z-score [14] was 0.0155 (inactive). The z-score [15] was 0.0565 (inactive).
In the case of `NCCCCCCNC(=O)[C@@H]1C[C@@H]2C(=O)N3CCC[C@H]3C(=O)N2[C@@H]1c1ccc(O)cc1`, the z-score [1] is reported as -0.0529, the z-score [2] is reported as -0.547 (inactive) and the z-score [3] is reported as -0.233 (inactive). For the same molecule, the composite z-score [4] was -1.18 (inactive), the z-score [5] was -0.282 (inactive) and the z-score [6] was -0.407 (inactive). The z-score [7] was -0.188 (inactive), the z-score [8] was -0.196 (inactive) and the z-score [9] was -0.134. The composite z-score [10] was -0.209, the composite z-score [11] was -0.386 (inactive) and the composite z-score (XIP peptide (Xip251-270)) was 0.664. The z-score [12] was 1.42, the z-score [13] was -2.07 (inactive) and the z-score [14] was 0.683 (inactive). For the same molecule, the z-score [15] was 0.289 (inactive).
